From PubChem BioAssay AID567 (The Scripps Research Institute Molecular Screening Center, 2006)
Screen size: about 65,000 compounds; about 370 (0.57%) were called active. For the sample, actives were picked, then their nearest neighbours and some compounds at random. A number with no mark means an inactive call.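 How the source made its calls: active means activation above the screen-wide mean activation plus 3 SD (cut at about 19% in these data); inactive means the rest.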

target: 5-hydroxytryptamine receptor 1A (Homo sapiens) (UniProt P08908); assay: human 5-HT1a receptor agonists, primary screen, cell-based, CHO, Ga15 NFAT-bla reporter (AID 567); settings: CHO 5-HT1a Ga15 NFAT-bla reporter, FRET ratio; at 10 µM; hits give high values; 0% basal, 100% maximal reference agonist;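 further: 0% = DMSO wells and 100% = 5-CT at EC100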
Sequence (P08908 whole entry, looked up): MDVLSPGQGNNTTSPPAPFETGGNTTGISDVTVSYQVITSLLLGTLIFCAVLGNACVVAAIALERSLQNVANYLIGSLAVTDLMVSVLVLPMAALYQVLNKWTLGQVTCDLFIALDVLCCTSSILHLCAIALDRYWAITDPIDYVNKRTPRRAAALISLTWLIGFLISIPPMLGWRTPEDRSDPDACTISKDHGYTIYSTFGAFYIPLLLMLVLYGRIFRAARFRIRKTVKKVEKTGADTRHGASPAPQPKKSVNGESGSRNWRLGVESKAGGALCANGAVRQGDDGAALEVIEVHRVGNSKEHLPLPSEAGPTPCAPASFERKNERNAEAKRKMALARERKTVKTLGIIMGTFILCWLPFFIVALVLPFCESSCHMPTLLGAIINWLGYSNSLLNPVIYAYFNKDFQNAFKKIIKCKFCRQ

Compared with `CC1Cn2c(nnc2-c2cccs2)S1` (stereo unspecified), `CCOC(=O)CSc1nnc(-c2ccncc2)o1` is lower in activation: 0.5% for the first, -4.83% for the second.

First: Cc1ccc(CNC(=O)CN2CCN(Cc3ccc(Cl)cc3)C2=O)cc1
Second: Cc1ccc(C(=O)N(CN2CCCC2=O)c2ccc(F)cc2)cc1
The activation of the first is higher: 0.67% for the first, -4.03% for the second.

First: Cn1c(C(=O)NCCN2CCc3ccccc3C2)cc2c(=O)[nH]c3ccccc3c21
Second: O=C(CN1CCOCC1)Nc1c(-c2ccccc2)c2cc(Br)ccc2[nH]c1=O
The activation of the first is higher: -1.75% for the first, -1.84% for the second.

Going from `CCc1ccccc1N(CC(=O)N1CCN(c2ccccc2F)CC1)S(C)(=O)=O` to `CCCC(=O)Nc1ccccc1N1CCN(C(=O)c2ccccc2)CC1`, the activation rises from -1.54% to 0.59%.

First: COc1ccccc1CNC(=O)CCCn1c(=O)c2ccccc2n(CC(=O)NC2CCCC2)c1=O
Second: CCOC(=O)N1CCC(NC(=O)C(C)n2c3ccccc3c3cnn(C)c(=O)c32)CC1 (stereo unspecified)
The activation of the first is lower: -2.51% for the first, -1.53% for the second.

Going from `CCCOC(=O)CC1C(=O)NCCN1Cc1ccc(F)cc1` (stereo unspecified) to `CCC(C)NC(=O)C1CCC(=O)N1Cc1ccc(C)cc1` (stereo unspecified), the activation falls from 1.2% to -3.11%.

Compared with `Cc1c(NC(=O)C(C)OC(=O)c2cc3c4ccccc4n(C)c3s2)c(=O)n(-c2ccccc2)n1C` (stereo unspecified), `CCn1c(-c2cc(OC)ccc2OC)csc1=Nc1c(C)n(C)n(-c2ccccc2)c1=O` is lower in activation: 1.13% for the first, -3.67% for the second.

First: O=c1c2cc3c(=O)n(CC4CCCO4)c(=O)c3cc2c(=O)n1CC1CCCO1 (stereo unspecified)
Second: O=C(NC1CCCCC1)c1ccc2c(=O)n(CC3CCCO3)c(=O)[nH]c2c1 (stereo unspecified)
The activation of the first is higher: -2.73% for the first, -3.15% for the second.

Compared with `CCOc1ccc(C2C(C(=O)NC)=C(C)Nc3nc4ccccc4n32)cc1OC` (stereo unspecified), `CCn1c(CNC(=O)c2ccc(OC)c(OC)c2)nnc1SCC(=O)Nc1ccccc1` is higher in activation: -2.74% for the first, 1.92% for the second.

Compared with `c1cnc(NC2C3CC4CC(C3)CC2C4)nc1` (stereo unspecified), `O=C(CSc1ncccn1)NC(=O)NCc1ccccc1` is lower in activation: -0.19% for the first, -2.73% for the second.

Going from `COc1ccc2c(c1OC)C(=O)OC2c1c(O)nc(SC)n(-c2ccccc2)c1=O` (stereo unspecified) to `CSc1ccc(-c2c(C#N)c(N)nc3c2c(C)nn3-c2ccccc2)cc1`, the activation falls from 1.4% to 1.16%.

Compared with `CCOC(=O)Cn1c(=O)oc2cc(S(=O)(=O)N(C)Cc3ccco3)ccc21`, `CCOC(=O)C1C(=O)C=C(c2ccc(OC)cc2)CC1c1ccco1` (stereo unspecified) is higher in activation: -3.37% for the first, -1.83% for the second.

First: Cc1ccc(C(C)C)c(OCc2nnc(SCC(=O)Nc3nccs3)n2C)c1
Second: CCn1c(SCC(=O)Nc2cc(C)ccc2C)nnc1-c1cnccn1
The activation of the first is higher: -0.25% for the first, -3.82% for the second.

Going from `O=C1c2ccccc2-c2ncnc3c(N4CCOCC4)cc(N4CCOCC4)c1c23` to `O=C(Nc1cc(N2CCOCC2)ncn1)NC1(C(F)(F)F)Oc2ccc(Cl)cc2O1` (stereo unspecified), the activation falls from 0.99% to -2.08%.

First: COCCCn1c2nc3ccccc3nc2c2c(=O)n(Cc3ccc(Cl)cc3)c(C)nc21
Second: CC(C)(C)OC(=O)c1c(N)n(CCCN2CCCC2=O)c2nc3ccccc3nc12
The activation of the first is lower: 1.36% for the first, 4.61% for the second.

Compared with `COc1cccc(OCC(O)CN2CCN(CCO)CC2)c1` (stereo unspecified), `O=C(C(c1ccccc1)c1ccccc1)N1CCN(CC(O)COc2ccccc2)CC1` (stereo unspecified) is lower in activation: 1% for the first, -2.69% for the second.

Going from `Cn1nc(-c2ccc(Cl)cc2)c2cc(C(=O)NCc3ccco3)sc21` to `Cc1onc(-c2ccccc2)c1C(=O)Nc1ccccc1C#N`, the activation rises from -2.11% to -0.43%.

First: CCc1c(C)nc(N2CCN(Cc3ccccc3)CC2)[nH]c1=O
Second: CCC(=O)Nc1ccccc1C(=O)N1CCN(Cc2ccccc2)CC1
The activation of the first is higher: -1.04% for the first, -6.46% for the second.

Going from `CC(C)N1C(=O)C2C(C(=O)NC3CCCCC3)C3C=CC2(O3)C1C(=O)NC1CCCC1` (stereo unspecified) to `O=C(NC1CCCCC1)n1c(=O)oc2cc(S(=O)(=O)N3CCCCC3)ccc21`, the activation rises from -3.66% to 1.83%.

Compared with `CCCNS(=O)(=O)c1ccc(CCC(=O)NCc2cccnc2)cc1`, `O=C(COc1ccc(S(=O)(=O)NCCc2ccccc2)cc1)N1CCCC1` is lower in activation: 0.51% for the first, -3.17% for the second.

First: CCN1CCN(Cc2nc3c(c(=O)n(C)c(=O)n3C)n2CC(=O)c2ccccc2)CC1
Second: Cn1cc(S(=O)(=O)N2CCC(Cc3ccccc3)CC2)c(=O)n(C)c1=O
The activation of the first is lower: -1.47% for the first, -1.31% for the second.

Going from `CCn1nnc(NC(=O)c2c(OC)cccc2OC)n1` to `COc1ccc(C)cc1NC(=O)CSc1nc(SC)ns1`, the activation falls from 0.51% to -0.56%.

Compared with `O=C(COc1ccccc1)NCCc1nc2ccccc2[nH]1`, `c1ccc(Nc2n[nH]nc2-c2ccccc2)cc1` is lower in activation: 2.44% for the first, 0.42% for the second.

First: Cc1cccc(NC(=O)C2CCCN2S(=O)(=O)c2ccc(F)cc2)c1C (stereo unspecified)
Second: CC(=O)c1cccc(S(=O)(=O)N2CCC(n3nnc4cc(F)ccc43)CC2)c1
The activation of the first is lower: 0.24% for the first, 1.45% for the second.

Compared with `O=C1Nc2c(Br)cc(Br)cc2C1(O)N1CCOCC1` (stereo unspecified), `CC(C)NS(=O)(=O)c1ccc(CCC(=O)N2CCOCC2)cc1` is lower in activation: 0.9% for the first, -3.1% for the second.

Compared with `CCOCCCN1C(=O)CN(C2CCCCC2)C(=O)C1c1ccc(OCC)c(OC)c1` (stereo unspecified), `COc1ccc(S(=O)(=O)N2CCC(C(=O)N3CCOCC3)CC2)cc1OC` is lower in activation: 0.91% for the first, -2.94% for the second.

First: CCCS(=O)(=O)Nc1c(C(=O)O)[nH]c2ccccc12
Second: CCCOC(=O)c1cc2ccccc2oc1=O
The activation of the first is lower: -2.21% for the first, -1.25% for the second.

First: CCCCOc1ccc(Cl)cc1CSc1nncn1N
Second: C=C(Br)Cn1c(CCCC)nc2ccccc21
The activation of the first is lower: -1.4% for the first, 0.52% for the second.

First: Cc1csc(NC(=O)NC2(C(F)(F)F)Oc3ccccc3O2)n1
Second: O=C(CSC1=NCCS1)Nc1nc(-c2ccccc2)cs1
The activation of the first is higher: 1.56% for the first, -0.71% for the second.

Going from `COc1ccc(Cn2c(=O)sc3ccccc32)cc1OC` to `COc1ccc(NC(=O)CN(C)S(=O)(=O)c2ccccc2)cc1OC`, the activation falls from 1.04% to -0.21%.

Compared with `CN(C)c1ccc(NC(=O)c2ccncc2)c2ccccc12`, `COc1cccc(C2/C(=C(/O)c3ccncc3)C(=O)C(=O)N2CCCN(C)C)c1` (stereo unspecified) is lower in activation: -2.38% for the first, -2.65% for the second.

Going from `Cc1nc(NC(=O)CCC(=O)O)sc1C(=O)N(C)C` to `CCCC(=O)Nc1nnc(CC(=O)OCC)s1`, the activation falls from -1.18% to -1.79%.

Compared with `Cc1cc(NC(=O)Cn2nc(C(F)(F)F)c3c2CCCC3)no1`, `CC1CCCCN1CC(=O)NCc1ccc2c(c1)OCO2` (stereo unspecified) is higher in activation: -1.46% for the first, 0.18% for the second.

Compared with `Cc1cccc(N2CCN(C(c3ccccc3)c3nnnn3CC3CCCO3)CC2)c1C` (stereo unspecified), `Cc1ccc(C(c2sc3nc(C)nn3c2O)N2CCN(c3ccccc3)CC2)cc1` (stereo unspecified) is higher in activation: -0.4% for the first, 1% for the second.

First: CN(C)c1cc[n+](Cc2ccccc2)cc1
Second: Cn1c(=O)c(=O)n(C)c2cc(S(=O)(=O)NCCc3ccccc3)ccc21
The activation of the first is higher: 0.31% for the first, -2.1% for the second.

Going from `COC(=O)c1ccc(Oc2nc(Nc3ccc(F)cc3)nc(N3CCCC3)n2)cc1` to `COc1cccc(Oc2ccc(N)cc2)c1`, the activation falls from 0.02% to -1.26%.

Going from `N#CNC1=NCN(CCc2ccccc2)CN1` to `O=C(O)CCCC(=O)Nc1ccccc1-n1ccnc1`, the activation falls from -0.74% to -6.2%.

Compared with `CCCCC(=O)N1CC2(C)CN(C(=O)CCCC)CC(C)(C1)C2=O`, `CCC(=O)c1ccc(OCC(O)CN2CC(C)OC(C)C2)cc1` (stereo unspecified) is higher in activation: -3.12% for the first, -2.72% for the second.

First: CN1C(=O)c2ccc(NC(=O)c3c(F)c(F)c(F)c(F)c3F)cc2C1=O
Second: O=c1c(-c2ccc3c(c2)OCCO3)c(C(F)(F)F)oc2cc(O)cc(O)c12
The activation of the first is lower: -1.19% for the first, 2.15% for the second.

Compared with `Cc1nc(N2CCCC2C(=O)O)c2oc3ccccc3c2n1` (stereo unspecified), `Cc1noc(C)c1COC(=O)Cn1c(C)nc2ccccc21` is lower in activation: 0.22% for the first, -2.62% for the second.

Compared with `CC1(C)NC(=O)N(CCOc2cccc(Oc3ccccc3)c2)C1=O`, `O=C(CS(=O)(=O)c1cn(Cc2cccc(F)c2)c2ccccc12)N1CCCCC1` is higher in activation: -2.31% for the first, 0.6% for the second.

First: O=C(Nc1ccccc1N1CCN(c2ccccc2)CC1)c1cccc(F)c1
Second: O=C(c1ccc(-n2cnnn2)cc1)N1CCN(C(c2ccccc2)c2ccccc2)CC1
The activation of the first is higher: 3.42% for the first, -2.96% for the second.

First: Cc1ccc2c(c1)NCC(C(=O)NC1CCC(C)CC1)O2 (stereo unspecified)
Second: O=C(CN1CCN(c2ccccc2F)CC1)c1ccc2c(c1)OCO2
The activation of the first is lower: -2.41% for the first, -1.08% for the second.

Going from `COc1ccc(O)c(C=Nc2cc(C)on2)c1` to `CN(C)S(=O)(=O)c1ccc(Oc2ccc(S(=O)(=O)N(C)C)cc2)cc1`, the activation rises from -4.57% to -1.45%.

For `COC(=O)c1ccc2c(=O)n(CC3CCCO3)c(=S)[nH]c2c1` (stereo unspecified), the activation was 66.3% (active).
For `c1cnn(-c2cc(N3CCOCC3)ncn2)c1`, the activation was 42% (active).
`N#Cc1c(N)n(CCOC(=O)c2ccc(Cl)cc2)c2nc3ccccc3nc12` was tested, and the activation was 27.6% (active).
`CCC(=O)c1ccc(OCC(O)CN2CCN(c3cccc(C(F)(F)F)c3)CC2)cc1` (stereo unspecified) was tested, and the activation was 36.5% (active).
`CCC(=O)c1ccc(OCC(O)CN2C(=O)NC(C)(C)C2=O)cc1` (stereo unspecified) was tested, and the activation was 80.3% (active).
For `O=C(Nc1ccccc1N1CCN(C(=O)c2ccccc2)CC1)c1ccc2c(c1)OCO2`, the activation was 60% (active).
For `CCOC(=O)c1cc2cc(-c3c(C(=O)OCC)oc4cc(O)cc(O)c4c3=O)ccc2o1`, the activation was 20.4% (active).
With `Cc1ccc(Oc2ccc(N)cc2)cc1` the activation was 61.2% (active).
